Consider 61 molecules from PubChem BioAssay AID1477 (National Center for Advancing Translational Sciences (NCATS), 2009).

Out of some 230,000 compounds screened, fewer than 10 were called active. About 3% were inconclusive and are not listed. Not all results are given here. A number with no mark means an inactive call. Calls follow the shape of the dose curve; as a rule, active = well fitted curve in the direction sought with a large enough effect; inconclusive = small, poorly fitted or top-dose-only effect, or effect the other way, or another doubt; inactive = no such curve, though single readings can be large or run the other way.

Sequence of Runt-related transcription factor 1 (Homo sapiens) + Core-binding factor subunit beta (Homo sapiens) (Q01196 whole entry, looked up): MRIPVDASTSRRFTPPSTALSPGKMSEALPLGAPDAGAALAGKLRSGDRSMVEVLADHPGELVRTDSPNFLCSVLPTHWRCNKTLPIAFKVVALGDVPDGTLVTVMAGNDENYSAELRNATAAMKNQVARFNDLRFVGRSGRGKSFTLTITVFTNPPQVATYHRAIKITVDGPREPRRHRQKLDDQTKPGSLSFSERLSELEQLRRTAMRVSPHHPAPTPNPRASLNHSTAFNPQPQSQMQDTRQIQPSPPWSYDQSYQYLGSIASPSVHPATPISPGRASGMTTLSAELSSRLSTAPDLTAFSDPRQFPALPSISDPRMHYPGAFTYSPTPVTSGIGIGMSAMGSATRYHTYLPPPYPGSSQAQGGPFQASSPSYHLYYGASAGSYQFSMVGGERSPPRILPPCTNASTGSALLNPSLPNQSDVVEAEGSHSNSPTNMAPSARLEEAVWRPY
Sequence of Runt-related transcription factor 1 (Homo sapiens) + Core-binding factor subunit beta (Homo sapiens) (Q13951 whole entry, looked up): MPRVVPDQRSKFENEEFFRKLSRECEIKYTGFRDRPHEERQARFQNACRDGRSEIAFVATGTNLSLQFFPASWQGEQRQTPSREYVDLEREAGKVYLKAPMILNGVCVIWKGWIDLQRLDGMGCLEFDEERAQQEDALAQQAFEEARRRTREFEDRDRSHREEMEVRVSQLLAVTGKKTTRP

This assay has as its target Runt-related transcription factor 1 (Homo sapiens) + Core-binding factor subunit beta (Homo sapiens) (UniProt Q01196+Q13951). As to the kind of experiment: qHTS Assay for Compounds Blocking the Interaction Between CBF-beta and RUNX1 for the Treatment of Acute Myeloid Leukemia. Also: % of control where 0% means no effect. Conditions: AlphaScreen CBFb-His/RUNX1-biotin binding, biochemical; series mostly up to 59.8 µM. An excerpt: NIH Chemical Genomics Center [NCGC]
NIH Molecular Libraries Probe Production centers Network [MLPCN]
Assay Submitter (PI): Paul Liu
Core Binding Factor (CBF) abnormalities are associated with 20-25% of all acute myeloid leukemias (AML), of which 5-10% are further sub classified as acute myelomonocytic leukemia with eosinophilia, also known as M4Eo in the FAB classification scheme. This subtype of leukemia is usually associated with chromosome 16 inversion (p13:q22). Chromosome 16 inversion results in formation of the fusion oncogene CBFB-MYH11, which encodes the fusion protein CBF-beta-SMMHC.
It has been hypothesized that the interference of CBF-beta and RUNX1 binding could have therapeutic implications for patients with CBF mediated leukemias. We developed a CBF-beta and RUNX1 binding assay in AlphaScreenTM format and optimized it for high throughput screening to search for inhibitors. The goal of this project is to screen MLPCN's compound collection (MLSMR) for identifying the inhibitors of the interaction between CBF-beta and RUNX1 proteins as research probes. If these probes work well in the animal models, the ultimate goal of this project is to development a new drug treatment for this disease.
This assay can not be used to assess how apparent inhibitors interfere with protein binding, and whether inhibitors specifically bind to either protein. Disruption of this protein-protein interaction, through any mechanism, is the intended target activity.
NCGC Assay Protocol Summary:
Step, Parameter, Description
(1) Reagent, 3 uL CBFb-His/RUNX1-biotin mix incubated together for 20 minutes at room temperature (30 nM each)
(2) Compound or control, 23 nL compound stock solution
(3) Incubation, 15 minutes at Room temperature
(4) Reagent, 1 uL 50 ng each of beads (Nickel beads and streptavidin beads)
(5) Incubation, 90 minutes at Room temperature
(6) Detection, Excitation=365 nm Emission=440 nm, Envision reader in AlphaScreenTM mode
Keywords: MLSMR, MLPCN, NIH Roadmap, qHTS, NCGC, Core binding factor, CBF, CBF-beta, Acute myeloid leukemia
(In general: In qHTS, concentration-response curves come from the screen itself.)
For the molecule `COc1ccc(SC[C@H](Cc2ccccc2)N2CCN(CCc3ccccc3)CCC2=O)cc1`, the activity, negative = inhibition entry was “inactive”.
Consider `CON(C)S(=O)(=O)c1ccc2c(c1)NC(=O)C1CCCN21` (stereo unspecified), for which the activity, negative = inhibition entry was “inactive”.
On to `O=C(NCCc1ccccn1)c1cccnc1Oc1ccc(Cl)cc1`, for which the activity, negative = inhibition result was “inactive”.
`COc1ccc(SCCN2CCN(CC(C)C)CCC2=O)cc1`: the activity, negative = inhibition result was “inactive”.
Consider `Cc1ccccc1C(OCCN(C)C)C1CCCCC1` (stereo unspecified), for which the activity, negative = inhibition result is “inactive”.
In the case of `COC(=O)c1ccc(C(NC(=O)OCc2ccccc2)/C(F)=C/[C@@H](C)C(=O)O)cc1` (stereo partly specified), the activity, negative = inhibition result was “inactive”.
To `C[C@@H]1O[C@@H](OC[C@H]2O[C@@H](Oc3cc(O)c4c(c3)O[C@H](c3ccc(O)c(O)c3)CC4=O)[C@H](O)[C@@H](O)[C@@H]2O)[C@H](O)[C@H](O)[C@H]1O` belongs “inactive”.
To `COc1ccc(NC(=O)CSc2ncnc3[nH]ncc23)cc1` belongs “inactive”; to `COc1ccc(-c2nc3c(c4c2C[C@H](c2ccccc2)OC4)CN(C(=O)c2cccnc2)CC3)c(C)c1`, 2.51% [at 13.1 µM].
For `CC1CCN(C(=S)c2ccc(-c3ccc(Cl)cc3Cl)o2)CC1` the value was “inactive”; for `O=C(/C=C/c1ccc(OCc2c(F)cccc2Cl)cc1)N1CCOCC1`, “inactive”; for `OCCC(O)CO` (stereo unspecified), “inactive”.
Take `COc1ccc2cc(-c3[nH]ncc3CNCCn3nc(C)cc3C)ccc2c1`: the activity, negative = inhibition result was “inactive”.
Take `COC(=O)c1ccc([C@@H](O)[C@H](C)C(=O)CC(=O)OC(C)(C)C)cc1`: the activity, negative = inhibition result is “inactive”.
Regarding `O=C(Nc1cc(C(=O)Nc2ccc(S(=O)(=O)O)cc2)cc(C(=O)Nc2ccc(S(=O)(=O)O)cc2)c1)Nc1cc(C(=O)Nc2ccc(S(=O)(=O)O)cc2)cc(C(=O)Nc2ccc(S(=O)(=O)O)cc2)c1`, the activity, negative = inhibition result was “inactive”.
For `Cc1ccccc1C(CC(=O)c1cccs1)C(C#N)C#N` (stereo unspecified), the activity, negative = inhibition entry was “inactive”.
For the molecule `CC[C@H](C)[C@H](NC(=O)[C@@H](N)CCC(=O)O)C(=O)N[C@@H](CC(C)C)C(=O)N[C@@H](CC(=O)O)C(=O)N[C@H](C(=O)N1CCC[C@H]1C(=O)N[C@@H](CO)C(=O)N[C@H](C(=O)O)[C@@H](C)O)C(C)C`, the activity, negative = inhibition result was “inactive”.
To `CCCCOc1ccc(C(=O)N/C(=C/C=C/c2ccccc2)C(=O)N2CCOCC2)cc1` belongs “inactive”; to `CC(Oc1cccc(NC(=O)c2cccs2)c1)C(=O)c1ccccc1` (stereo unspecified), “inactive”.
For `Cc1cccc(Nc2nc3c(S(=O)(=O)c4ccccc4)nnn3c3ccccc23)c1C` the value was “inactive”; for `CCO[C@@H]1OC(C(N)=O)=C[C@H](c2ccc(Br)cc2)[C@H]1CCCO`, “inactive”; for `O=c1c(O)c(-c2ccc(O)cc2)oc2ccccc12`, “inactive”.
For the molecule `N=c1n(CCc2ccccc2)c2ccccc2n1Cc1ccccc1F`, the activity, negative = inhibition result was “inactive”.
For `O=C1CCC(=O)N(O)CCCCCNC(=O)CCC(=O)N(O)CCCCCNC(=O)CCC(=O)N(O)CCCCCN1` the value was “inactive”; for `CC1CN(c2nc(-c3ccccc3)nnc2-c2ccccc2)CC(C)O1` (stereo unspecified), “inactive”; for `CCOCCCNCc1ccc(OCc2ccc(F)cc2)c(OC)c1`, “inactive”.
For `O=C(NCc1ccco1)c1ccc(NS(=O)(=O)c2cccc([N+](=O)[O-])c2)cc1` the value was “inactive”; for `COc1cc(OC)c2c(c1C(CCN1CCCCC1)c1ccc(N(C)C)cc1)OC(=O)CC2c1ccc(N(C)C)cc1` (stereo unspecified), “inactive”; for `O=C(NCC1CCCO1)c1ccccc1-c1nc(-c2ccccc2Cl)no1` (stereo unspecified), “inactive”.
For `COc1ccc(CCNC(=O)CSc2nc(-c3ccc(OC)c(OC)c3)ccc2C#N)cc1` the value was “inactive”; for `COc1ccc(C[C@H](C(=O)O)N2C(=O)c3ccc(C(=O)O)cc3C2=O)cc1`, “inactive”.
Take `O=C(N/N=C/c1ccc(Cl)cc1)c1nc2ccc([N+](=O)[O-])cc2c(=O)[nH]1`: the activity, negative = inhibition result was “inactive”.
With `COc1ccc(-c2ccc(OC)c(C3C4C=CCC(C)C4C(=O)N3Cc3ccccc3)c2)cc1C` (stereo unspecified), the activity, negative = inhibition result is “inactive”.
With `O=S(O)S(=O)(=O)O`, the activity, negative = inhibition entry was “inactive”.
As for `CCN(CC)N=Nc1cccc(NC(C)=O)c1`, the activity, negative = inhibition entry was “inactive”.
`Cc1cc(N(C)C)nc(Cl)n1`: the activity, negative = inhibition entry was “inactive”.
With `CN(C)C(=O)c1ccc2c(c1)C1C3CCC(C3)C1C(c1ccccc1)N2` (stereo unspecified), the activity, negative = inhibition entry was “inactive”.
Consider `COC(=O)c1c(C)oc(C)c1S(=O)(=O)Nc1ccc(C(C)C)cc1`, for which the activity, negative = inhibition result is “inactive”.
For `O=C(/C=C/c1ccc2c(c1)OCO2)NCc1cn2cc(Cl)ccc2n1` the value was “inactive”.
Consider `C=CCCC(=O)Nc1nc(C)c(-c2csc(Nc3ccc(Cl)cc3)n2)s1`, for which the activity, negative = inhibition entry is “inactive”.
To `COc1ccc2[nH]c3c(C)c4cc[n+](C)cc4c(C)c3c2c1` belongs “inactive”; to `CCCCCCCC1=Cc2ccc(F)cc2C(C(C(=O)OC)C(=O)OC)N1C(=O)OC` (stereo unspecified), “inactive”; to `CCOC(OCC)OCC`, “inactive”.
To `Cc1ccc(-c2nnc(-n3nnc4ccccc43)c3ccccc23)cc1` belongs “inactive”; to `COc1ccc(C2CC(O)(c3ccccc3)Oc3cc(C)cc(C)c32)cc1` (stereo unspecified), “inactive”.
For `CC(=O)Nc1ccc(S(=O)(=O)N2N=NC3C2C2CC4C3(CN(C(=O)OC(C)(C)C)S4(=O)=O)O2)cc1` (stereo unspecified) the value was “inactive”; for `C=C1CCN(C(CC(C)C)C(=O)NCc2cc(OC)c(OC)c(OC)c2)S(=O)(=O)c2ccccc21` (stereo unspecified), “inactive”; for `COc1cc(NC(=S)N2CCCC(C)C2)c(OC)cc1Cl` (stereo unspecified), “inactive”.
For the molecule `COC(=O)CCc1ccccc1S(=O)(=O)N(CCC(=O)OC)Cc1ccccc1`, the activity, negative = inhibition entry is “inactive”.
For `OC1CCCN(c2ncnc3c2nnn3Cc2c(F)cccc2Cl)C1` (stereo unspecified) the value was “inactive”; for `COc1ccc(CN2CCC(=O)c3ccccc3S2(=O)=O)cc1`, “inactive”.
With `COc1ccc(C2/C=C\CN(Cc3ccco3)C(C)C(=O)N2Cc2ccc(F)cc2)cc1` (stereo unspecified), the activity, negative = inhibition result was “inactive”.
In the case of `CCCCc1nn(-c2ccccc2C(F)(F)F)c(=O)n1Cc1ccc(-c2ccccc2S(=O)(=O)NC(=O)c2sccc2C)cc1`, the activity, negative = inhibition entry is “inactive”.
For `O=c1[nH]nc(SCCS(=O)(=O)c2ccc(F)cc2)n1-c1ccccc1C(F)(F)F` the value was “inactive”; for `O=C(O)c1ccc(NS(=O)(=O)c2ccc3c(c2)C(=O)c2cc(S(=O)(=O)Nc4ccc(C(=O)O)cc4)ccc2-3)cc1`, “inactive”.
To `COc1ccc(N)c(OC)c1` belongs “inactive”; to `COc1ccc(NC(=O)C2C3C=CC(C3)C2C(=O)NCc2ccccn2)c(OC)c1` (stereo unspecified), “inactive”.
For `COc1cccc(OC)c1C(=O)NC(=S)Nc1ccc(N2CCOCC2)c(Cl)c1` the value was “inactive”.
For `Cn1c(=O)c2c(-c3cccc(Br)c3)c(C#N)c(N)nc2n(C)c1=O`, the activity, negative = inhibition entry is “inactive”.
Turning to `O=C(NCC1CC1)C1(C(F)(F)F)C/C(=C\CCO)CCCO1` (stereo unspecified), the activity, negative = inhibition entry is “inactive”.
With `CCN(CC)/[N+]([O-])=N/Oc1cc(O/[N+]([O-])=N/N2CCCC2CO)c([N+](=O)[O-])cc1[N+](=O)[O-]` (stereo unspecified), the activity, negative = inhibition result is “inactive”.
